The record followed here is the supplement of paper PMC6555819.

Assay in all cases: PBM binding z-score (relative to random genomic background probes); higher = stronger binding; sequences stand for … in GC…GCGATTGACAGCGTAGAATGAAGG
Assay [1] deals with FXR:RXRa (NR concentration 270 nM, RXRa partner concentration 90 nM). The gist of the method: (§1)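 Random background probes are the reference for binding z-scores. These scores derive from regression-normalized fluorescence on custom Agilent 4×180K protein-binding microarrays incubated 1 h with ligand-free nuclear receptor dimers. Binding was detected with antibodies against each partner (one per run).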

The test system of assay [2] is LXRa:RXRa (NR concentration 270 nM, RXRa partner concentration 90 nM). The gist of the method: as §1
The test system of assay [3] is LXRa homodimer (NR concentration 270 nM). In a few lines:
as §1

Assay [4] concerns LXRb:RXRa (NR concentration 270 nM, RXRa partner concentration 90 nM). In a few lines:
as §1

Assay [5] relates to PPARa:RXRa (NR concentration 270 nM, RXRa partner concentration 90 nM). The gist of the method:
as §1

Assay [6] has as its system PPARg:RXRa (NR concentration 180 nM, RXRa partner concentration 90 nM). The gist of the method:
as §1

In assay [7] the test system is PPARg:RXRa 270nM:90nM, anti-RXR (NR concentration 270 nM, RXRa partner concentration 90 nM). In a few lines: as §1
In assay [8] the test system is PPARg:RXRa 30nM:10nM, anti-RXR (NR concentration 30 nM, RXRa partner concentration 10 nM). The gist of the method: as §1
Assay [9] concerns PPARg:RXRa 90nM:30nM, anti-RXR (NR concentration 90 nM, RXRa partner concentration 30 nM). In a few lines:
as §1

CCGAGTAGGTTACCAGGGGGCATTCAGTGCGAAT: the PBM binding z-score came out at 2.76 in [1]; 7.81 in [2]; 3.59 in assay [3]; 6.85 in assay [4]; 3.43 in assay [5]; 2.1 in [6]. The PBM binding z-score in assay [7] came to 3.31; in assay [8] it was 0.696; in [9], 2.27.

With CTCTGTAGGTTAAGGGGGTCATTCAGTTTGAAAG, the PBM binding z-score in [1] is 5.36; in assay [2] it was 5.1; in assay [3], 3.51; in assay [4], 6.33; in assay [5] it was 5.68; in [6], 6.59. For the same sequence, the results for the PBM binding z-score in assay [7], in assay [8] and in assay [9] were 6.91, 4.4 and 6.57, respectively.

With CCGAGTAGGTTCCGAGGGGGCATTCAGTGCGAAT, the PBM binding z-score is 0.618 in assay [1]; 1.8 in assay [2]; 1.32 in assay [3]; 4.15 in assay [4]; 2.04 in assay [5]; -0.00423 in assay [6]. Also, the PBM binding z-score in [7] was 1.42; in [8] it was 0.548; in assay [9], 0.958.

As to CCAAGTAGGTTACGAGGGGGCATTCAGTGCGAAT, the PBM binding z-score worked out at 3.42 in [1]; 7.37 in [2]; 1.65 in [3]; 6.39 in assay [4]; 4.05 in [5]; 4.83 in assay [6]. In addition, the PBM binding z-score in assay [7] worked out at 4.89; in assay [8], 2.33; in [9], 3.81.

As to CTTTGTAGGTTAAGGGGGTCATTCAGTTTGAAAG, the PBM binding z-score came to 5.24 in assay [1]; 5.35 in assay [2]; 3.53 in [3]; 6.5 in assay [4]; 6.06 in assay [5]; 7.86 in assay [6]. Besides, the PBM binding z-score in assay [7] was found to be 7.59; in assay [8], 5.64; in assay [9] it was 7.23.

With TCGAGTAGGTTACGGGGGCATTAAGGGATGAAGA, the PBM binding z-score in assay [1] came to 2.01; in assay [2], 2.81; in assay [3] it was 0.404; in [4], 4.64; in [5], 4.16; in assay [6] it was 6.03. In addition, the PBM binding z-score is 5.7 in assay [7], 3.23 in [8] and 5.14 in assay [9].

In the case of CTATGTAGGTTAAGGGGATCATTCAGTTTGAAAG, the PBM binding z-score in [1] was found to be 0.585; in assay [2] it was 0.973; in assay [3], 0.126; in assay [4], 2; in assay [5], 3.77; in [6], 5.97. Besides, the PBM binding z-score in [7] was 5.5; in assay [8], 3.3; in [9] it was 4.86.

As to TTGAGTAGGTTACGGGGGCATTCAGGGATGAAGA, the PBM binding z-score turned out to be 3.06 in assay [1]; 3.3 in assay [2]; 1.18 in assay [3]; 5.2 in assay [4]; 4.63 in assay [5]; 7.11 in assay [6]. Also, the PBM binding z-score in assay [7] came to 6.44; in assay [8], 4.81; in assay [9] it was 5.83.

With TCGAGTAGGTTACGGGGGCATTTAGGGATGAAGA, the PBM binding z-score in assay [1] turned out to be 3.13; in [2] it was 3; in assay [3], 0.674; in assay [4] it was 5.04; in [5], 4.52; in [6], 6.04. The PBM binding z-score worked out at 5.65 in assay [7], 2.96 in [8] and 4.66 in assay [9].

Turning to TCGAGTGGGTTACGGGGGCATTCAGGGATGAAGA, the PBM binding z-score turned out to be 2.78 in assay [1]; 3.03 in assay [2]; 1.26 in assay [3]; 5.08 in assay [4]; 4.26 in assay [5]; 5.66 in assay [6]. Besides, the values for the PBM binding z-score in [7], in assay [8] and in assay [9] were 5.53, 3.59 and 4.84, respectively.

As to TCGAGTAGGTTACGGGGGCTTTCAGGGATGAAGA, the PBM binding z-score in [1] was 1.64; in [2] it was 2.06; in assay [3], 0.118; in [4] it was 4.46; in assay [5] it was 3.23; in assay [6], 3.47. For the same sequence, the PBM binding z-score in [7] was 3.94; in [8], 2.05; in assay [9], 3.12.

Take CCGAGTAGGTGACGAGGGGGCATTCAGTGCGAAT: the PBM binding z-score in [1] was found to be 1.24; in assay [2], 3.03; in [3] it was 0.595; in assay [4], 4.26; in assay [5], 3.3; in assay [6], 2.94. The PBM binding z-score in assay [7] came to 3.3; in assay [8], 0.701; in [9], 2.23.

Turning to CTATATAGGTTAAGGGGGTCATTCAGTTTGAAAG, the PBM binding z-score in assay [1] is 6.35; in assay [2], 5.57; in [3], 2.95; in [4], 6.48; in assay [5] it was 6.33; in [6], 8.85. The PBM binding z-score in assay [7] came out at 8.04; in assay [8], 6.09; in [9], 8.09.

Consider CCGAGTAGCTTACGAGGGGGCATTCAGTGCGAAT, for which the PBM binding z-score was 0.729 in [1]; 1.73 in [2]; 0.701 in [3]; 3.62 in [4]; 1.77 in assay [5]; -0.443 in [6]. In addition, the values for the PBM binding z-score in assay [7], in assay [8] and in assay [9] were 0.5, -0.877 and -0.359, respectively.

Turning to CTATGTAGATTAAGGGGGTCATTCAGTTTGAAAG, the PBM binding z-score in [1] came out at 4.51; in assay [2], 4.72; in assay [3], 3.33; in assay [4], 6.12; in [5], 5.52; in assay [6] it was 4.29. The PBM binding z-score turned out to be 5.06 in assay [7], 2.72 in [8] and 4.53 in assay [9].

Turning to TCGAGTAGGTTACCGGGGCATTCAGGGATGAAGA, the PBM binding z-score in assay [1] was 0.549; in assay [2], 0.561; in [3], -0.39; in assay [4], 0.585; in assay [5], 2.27; in assay [6], 2.79. Moreover, the results for the PBM binding z-score in assay [7], in assay [8] and in assay [9] were 2.86, 1.46 and 2, respectively.
